Only a selection was taken, and hits are over-represented in it overall.
MgrA DNA FP: S. aureus MgrA activity modulators, primary screen, biochemical, S. aureus Newman, fluorescence polarization; AID 602314, 2012; 0.13% of 84,000 active; inhibition, % (no concentration beside the values); MgrA-DNA binding; in the data active = inhibition above about 30%, passing the limit was not always enough;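 also: higher means less MgrA bound to DNA so lower polarization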
A number is an active result; - = inactive.

SMILES	MgrA DNA FP
O=C1NC(=S)N(c2ccccc2)C(=O)/C1=C/C=C/c1ccco1	80
COC(=O)C1(C#N)C(c2ccc(C)cc2C)C(C(=O)c2ccccc2)N2c3ccccc3C=CC21 (stereo unspecified)	-
COCc1c(C)cc(C)c(C=C(C#N)C#N)c1C	-
O=C1NC(=O)N(c2ccccc2)C(=O)/C1=C/c1ccco1	-
O=C(NC1CC2CCC(C1)N2)c1ccccc1 (stereo unspecified)	-
CCOc1ccc(NC(=O)C23CC4CC(CC(C4)C2)C3)cc1	-
CN1CCc2c(C#N)c(Cl)nc(NCc3ccccc3)c2C1	-
CN1CCc2[nH]c(=S)c(C#N)c(-c3ccccc3)c2C1	-
CN1C(=O)NC(=O)/C(=C/c2ccco2)C1=O	-
CN1CCc2c(C#N)c(N)n(N)c(=S)c2C1	161

Screens from PubChem BioAssay.
